# Data published in PubChem BioAssay (NCATS).
# Inconclusive results are not listed. Where a call stands in place of a potency, no number is given. Active and inactive are the calls of the source. Unless noted, calls come from the whole dose curve; as a rule, active = well fitted curve in the direction sought with a large enough effect; inconclusive = small, poorly fitted or top-dose-only effect, or another doubt; inactive = no such curve, though single readings can be large; an effect the other way counts as inactive or inconclusive.
# Legend:
# [1] = biological target: Cytochrome P450 2C19 (Homo sapiens) (UniProt P33261); assay: qHTS Assay for Inhibitors and Substrates of Cytochrome P450 2C19 (AID 899); note: nearly all actives have a fitted effect of over 60% in size; note: potency is the fitted concentration of half-maximal effect
# In short: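 Human CYP2C19 (5nM) with Luciferin-H EGE at 10uM (its KM) in 50mM KPO4 was preincubated with compound for 10 min at 37C. NADPH regeneration started a 60 min 37C reaction. Luciferin was read by luminescence, normalized to 57uM ketoconazole.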
# [2] = system: Zika virus NS2B-NS3 protease (linked); assay: 384 well plate NINDS AMC confirmatory qHTS for Zika virus inhibitors (AID 1347163); note: nearly all actives have a fitted effect of over 50% in size; note: potency is the fitted concentration of half-maximal effect
# In short: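 Linked NS2B-NS3 protease (final 5 nM, 30 nM or 60 nM) was preincubated with compounds (final up to 1 mM) for ~15 minutes. Ac-VKTGKR-AMC substrate (final 30 microM) then reacted for 25 minutes at room temperature in the dark. Fluorescence (ex 355/em 460 nm) was normalized to no-enzyme and no-inhibitor controls.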
# [3] = Confirmation and Secondary Assay for Modulators of Hemoglobin Beta Chain Splicing at IVS2 654 locus (AID 910)
# In short: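 HeLa cells stably carrying EGFP interrupted by mutant beta-globin IVS2-654 intron (CMV-driven) were treated with compound for 2 days at 37C; corrected splicing was scored as total peak GFP intensity per well (488 nm excitation, 500-520 nm emission).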
# [4] = Confirmation and Secondary Assay for Modulators of Hemoglobin Beta Chain Splicing at IVS2 705 locus (AID 930);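 note: HeLa cells stably expressing the EGFP-705 splicing reporter; GFP fluorescence per well restored by corrected splicing of the IVS2-705 intron in EGFP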
# In short: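 Read-out: total peak GFP fluorescence per well (488 nm excitation, 500-520 nm emission) by laser-scanning cytometry. Cells: HeLa EGFP-705 splicing reporter, 2 days compound exposure in Optimem/2% FCS.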
# [5] = Confirmatory qHTS for VERO E6 Cytotoxicity Assay: Counterscreen for SARS-CoV-2 CPE Assay (AID 1508605; calls by dose curve; note: nearly all actives have a fitted effect of over 60% in size; note: potency is the fitted concentration of half-maximal effect)
# [6] = biological target: Cytochrome P450 2D6 (Homo sapiens) (UniProt P10635); assay: Cytochrome P450 family 2 subfamily D member 6 (CYP2D6) small molecule antagonists: luciferase biochemical (cell-free) qHTS assay (AID 1645840; active = well fitted curve in the direction sought with a large enough effect in the repeat runs; an effect the other way counts as inactive or inconclusive; note: nearly all actives have a fitted effect of over 55% in size)
# In short: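 P450-Glo luminescent screen: recombinant CYP2D6 enzyme–proluciferin substrate mix preincubated with compound 10 min at room temperature, then NADPH regeneration added for 1 h at room temperature. Detection reagent added for 20 min; luciferin light read as relative luminescence units.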
# [7] = biological target: Cytochrome P450 2C9 (Homo sapiens) (UniProt P11712); assay: Cytochrome P450 family 2 subfamily C member 9 (CYP2C9) small molecule antagonists: luciferase biochemical (cell-free) qHTS assay (AID 1645842; active = well fitted curve in the direction sought with a large enough effect in the repeat runs; an effect the other way counts as inactive or inconclusive; note: nearly all actives have a fitted effect of over 55% in size)
# In short: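 Luminescence, after 20 min with luciferin detection reagent, reflected CYP2C9 turnover during a 1 h NADPH-driven reaction at 37C. Enzyme-substrate mix contained 0.4% bovine serum albumin and was preincubated with compound 10 min at room temperature.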
# [8] = Viability counterscreen for antagonist of constitutive androstane receptor (CAR) against the NCATS DSHEA and TCM libraries (AID 1794837);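 note: compound exposure lasted 24 h before viability reading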
# In short: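 Cells: HepG2 line carrying CYP2B6 reporter and hCAR, seeded and attached 5 h. Then pin-transferred test substances plus agonist CITCO at 48 uM final; 24 h incubation; fluorogenic viability reagent, 1 h.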
# [9] = Viability counterscreen for agonist of constitutive androstane receptor (CAR) against the NCATS DSHEA and TCM libraries (AID 1794838);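 note: HepG2 cells with CYP2B6 reporter and hCAR plus 0.75 µM PK11195 antagonist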
# In short: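 Cell health was measured as CellTiter-Fluor signal in HepG2-CYP2B6-hCAR cells treated for 24 h with substances alongside the hCAR antagonist PK11195 (0.75 uM final).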
# [10] = HepG2 viability counterscreen (readout 2: ATP content) against the NCATS DSHEA and TCM libraries (AID 1794840)
# In short: (§1)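 Same wells read twice: first fluorescence from cleaved GF-AFC substrate (25 uM final, 30 min, 37C) for live-cell protease, then CellTiter-Glo luminescence after 30 min at room temperature for ATP. HepG2 cells were exposed ~24 h to substances.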
# [11] = HepG2 viability counterscreen (readout 1: protease activity) against the NCATS DSHEA and TCM libraries (AID 1794841);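 note: cells exposed to compounds for about 24 h before the protease read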
# In short: as §1
# CP191 = assay: qHTS profiling for inhibitors of Plasmodium falciparum proliferation (AID 504749); note: nearly all actives have a fitted effect of over 60% in size; conditions: P. falciparum in erythrocytes, SYBR Green DNA, 72 h; series mostly up to 28.7 µM
# In short: (§2)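 Parasite proliferation within erythrocytes, 72 h exposure. Endpoint: SYBR Green I fluorescence after overnight lysis at room temperature. Controls: 0.29 uM artemisinin, DMSO.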
# CP260 = assay: as above; conditions: P. falciparum in erythrocytes, SYBR Green DNA, 72 h; series mostly up to 28.7 µM
# In short: as §2
# CP291 = assay: as above; conditions: P. falciparum in erythrocytes, SYBR Green DNA, 72 h; series mostly up to 28.7 µM
# In short: as §2
# CP297 = assay: as above; conditions: P. falciparum in erythrocytes, SYBR Green DNA, 72 h; series mostly up to 28.7 µM
# In short: as §2
# CP315 = assay: as above; conditions: P. falciparum in erythrocytes, SYBR Green DNA, 72 h; series mostly up to 28.7 µM
# In short: as §2
# CP335 = assay: as above; conditions: P. falciparum in erythrocytes, SYBR Green DNA, 72 h; series mostly up to 12.8 µM
# In short: as §2
# ICS = assay: as above; conditions: P. falciparum in erythrocytes, SYBR Green DNA, 72 h; series mostly up to 28.7 µM
# In short: as §2
# JCK = assay: as above; conditions: P. falciparum in erythrocytes, SYBR Green DNA, 72 h; series mostly up to 28.7 µM
# In short: as §2
# TAB165 = assay: as above; conditions: P. falciparum in erythrocytes, SYBR Green DNA, 72 h; series mostly up to 28.7 µM
# In short: as §2
# Chain of Cytochrome P450 2D6 (Homo sapiens) (P10635 whole entry, looked up): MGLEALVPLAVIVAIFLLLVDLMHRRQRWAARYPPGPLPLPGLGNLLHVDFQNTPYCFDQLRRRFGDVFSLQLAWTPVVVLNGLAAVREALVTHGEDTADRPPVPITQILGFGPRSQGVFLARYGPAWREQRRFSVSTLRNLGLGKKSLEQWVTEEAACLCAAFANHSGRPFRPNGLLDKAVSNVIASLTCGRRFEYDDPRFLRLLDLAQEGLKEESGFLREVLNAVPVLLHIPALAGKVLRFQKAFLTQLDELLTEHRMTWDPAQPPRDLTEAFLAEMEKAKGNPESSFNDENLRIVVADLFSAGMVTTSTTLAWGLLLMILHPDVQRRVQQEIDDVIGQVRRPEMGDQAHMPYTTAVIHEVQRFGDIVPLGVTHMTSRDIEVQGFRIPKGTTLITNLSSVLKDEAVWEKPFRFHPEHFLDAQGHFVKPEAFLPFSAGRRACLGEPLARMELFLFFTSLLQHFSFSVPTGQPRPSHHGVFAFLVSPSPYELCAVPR
# Chain of Cytochrome P450 2C19 (Homo sapiens) (P33261 whole entry, looked up): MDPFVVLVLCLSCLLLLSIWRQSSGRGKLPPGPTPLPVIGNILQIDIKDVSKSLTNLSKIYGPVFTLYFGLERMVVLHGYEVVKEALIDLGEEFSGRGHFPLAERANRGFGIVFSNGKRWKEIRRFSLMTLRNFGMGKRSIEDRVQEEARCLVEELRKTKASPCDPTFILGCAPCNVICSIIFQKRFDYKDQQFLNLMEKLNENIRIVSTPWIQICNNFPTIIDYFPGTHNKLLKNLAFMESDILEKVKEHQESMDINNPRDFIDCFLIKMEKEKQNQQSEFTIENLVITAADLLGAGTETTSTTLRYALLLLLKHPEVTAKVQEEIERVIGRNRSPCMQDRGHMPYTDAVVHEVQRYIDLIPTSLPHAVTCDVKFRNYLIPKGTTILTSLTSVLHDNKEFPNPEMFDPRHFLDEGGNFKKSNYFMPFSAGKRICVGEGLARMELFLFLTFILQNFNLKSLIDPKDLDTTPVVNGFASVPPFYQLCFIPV
# Chain of Cytochrome P450 2C9 (Homo sapiens) (P11712 whole entry, looked up): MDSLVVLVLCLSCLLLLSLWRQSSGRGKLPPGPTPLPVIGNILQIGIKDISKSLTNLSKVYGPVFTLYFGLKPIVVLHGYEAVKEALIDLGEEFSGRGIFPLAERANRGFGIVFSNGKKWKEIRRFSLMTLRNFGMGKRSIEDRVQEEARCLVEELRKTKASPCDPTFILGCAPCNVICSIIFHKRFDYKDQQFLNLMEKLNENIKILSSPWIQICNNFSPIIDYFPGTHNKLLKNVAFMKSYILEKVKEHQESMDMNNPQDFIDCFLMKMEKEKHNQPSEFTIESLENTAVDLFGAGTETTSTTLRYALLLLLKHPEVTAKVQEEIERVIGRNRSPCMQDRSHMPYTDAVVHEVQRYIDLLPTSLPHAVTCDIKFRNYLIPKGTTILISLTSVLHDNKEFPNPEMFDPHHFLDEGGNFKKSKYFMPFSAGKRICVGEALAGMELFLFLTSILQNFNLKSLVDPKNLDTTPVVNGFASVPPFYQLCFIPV
smiles,measurement,setting,value
CN(C)[C@@H]1C(=O)C(C(N)=O)=C(O)[C@]2(O)C(=O)C3=C(O)c4c(O)cccc4[C@@](C)(O)[C@@H]3C[C@@H]12,Potency,[1],inactive
same,Potency,[2],inactive
CN(C)C1C(=O)C(C(N)=O)=C(O)[C@@]2(O)C(=O)C3=C(O)c4c(O)ccc(Cl)c4[C@](C)(O)C3CC12 (some centres undefined),Potency,[3],inactive
same,Potency,[4],inactive
same,Potency,[2],282000 nM (active)
COC(=O)[C@@]12OC[C@]34[C@H]([C@@H](O)[C@@H]1O)[C@@]1(C)CC(=O)C(O)=C(C)[C@@H]1C[C@H]3OC(=O)[C@H](OC(=O)/C=C(\C)C(C)C)[C@@H]24,Potency,[5],127 nM (active)
N#CC(O[C@@H]1O[C@H](CO[C@@H]2O[C@H](CO)[C@@H](O)[C@H](O)[C@H]2O)[C@@H](O)[C@H](O)[C@H]1O)c1ccccc1 (some centres undefined),Potency,[6],inactive
same,Potency,[7],inactive
same,outcome,[8],inactive
same,outcome,[9],inactive
same,outcome,[10],inactive
same,outcome,[11],inactive
CCCCCCC(C)(C)c1cc(O)c2c(c1)OC(C)(C)C1CC=C(CO)C[C@H]21 (some centres undefined),Potency,[5],inactive
CCC1/C=C/C=CCC(C)C(O)[C@@](C)(O)C(=O)C(C)C(O)C(C)C(=O)C(C)C(O)C(C)C=CC(=O)O[C@H]2C(C)C(CC1)O[C@]1(CCC(C)C(CC(C)O)O1)C2C (some centres undefined),Potency,[3],inactive
same,Potency,[4],inactive
C[C@@H](C1CC[C@@]2(O)C3=CC(=O)[C@@H]4C[C@@H](O)[C@@H](O)C[C@]4(C)[C@H]3CC[C@]12C)[C@H](O)CCC(C)(C)O (some centres undefined),Potency,[6],inactive
same,Potency,[7],inactive
C=C(C)[C@@H]1CCC(C)=C[C@H]1c1c(O)cc(CCCCC)cc1O,outcome,[8],inactive
same,outcome,[9],inactive
same,outcome,[10],inactive
same,outcome,[11],inactive
CC(C)(O)C1C2OC(=O)C1[C@]1(O)C[C@H]3O[C@]34C(=O)O[C@H]2[C@]14C (some centres undefined) (tested in a mixture with another compound),Potency,CP191,inactive
same,Potency,CP260,inactive
same,Potency,CP291,inactive
same,Potency,CP297,inactive
same,Potency,CP315,inactive
same,Potency,CP335,inactive
same,Potency,ICS,inactive
same,Potency,JCK,inactive
same,Potency,TAB165,inactive
Oc1ccc2c3c1O[C@H]1[C@@H](O)CC[C@@]4(O)C(C2)N(CC2CCC2)CCC314 (some centres undefined),Potency,CP191,inactive
same,Potency,CP260,inactive
same,Potency,CP291,inactive
same,Potency,CP297,inactive
same,Potency,CP315,inactive
same,Potency,CP335,inactive
same,Potency,ICS,inactive
same,Potency,JCK,inactive
same,Potency,TAB165,inactive
CC[C@@H](CO)NC(=O)[C@H]1C=C2c3cccc4c3c(cn4C)C[C@H]2N(C)C1,Potency,[1],126 nM (active)
CCCC[N+]1(C)C2CC(OC(=O)C(CO)c3ccccc3)CC1C1OC12 (centres undefined),Potency,CP191,inactive
same,Potency,CP260,inactive
same,Potency,CP291,inactive
same,Potency,CP297,inactive
same,Potency,CP315,inactive
same,Potency,CP335,inactive
same,Potency,ICS,inactive
same,Potency,JCK,inactive
same,Potency,TAB165,inactive
